Assay outcomes deposited in PubChem BioAssay by National Center for Advancing Translational Sciences (NCATS).
TR SRC2 fluor cs = Texas Red fluorescence interference in TRb-SRC2 counter-screen. TRb/SRC2 Texas Red total fluorescence interference. Potency, µM (titrated, usually from 106 µM), for inactives: at the top dose fluorescence change, negative = quenching. actives 0.29% (n = 280,000); active = well fitted curve in either direction with a large enough effect; inconclusive = small, poorly fitted or top-dose-only effect
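Human TRβ ligand-binding domain (0.6 uM) and Texas Red SRC2 peptide (20 nM) in Tris buffer with 1 uM T3 and 5% DMSO were incubated with pinned compound for 5 hr at ambient temperature. Total fluorescence was computed as S + 2P (555/632 nm).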
BLM helicase inh = Bloom syndrome helicase (human) inhibition; recombinant BLM DNA unwinding, fluorescence dequenching; Potency, µM (titrated, usually from 56.1 µM), inactives show at the top dose activity change, negative = inhibition, actives largely listed as inhibitors; actives 0.2% (n = 350,000); AID 2528;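 also: plate controls were vehicle for no effect and no enzyme for full effect; nearly all actives have a fitted effect of over 35% in size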
RECQ1 inh-1 = RECQ1 (human) helicase inhibition. P46063. RECQ1 DNA unwinding, red fluorescence kinetic read. Potency, µM (top dose mostly 57.3 µM), inactives show at the highest dose activity, negative = inhibition, hits mostly inhibitors. actives 0.54% (n = 240,000);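 also: plate controls were vehicle for no effect and no enzyme for full effect; nearly all actives have a fitted effect of over 30% in size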
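50 nM RECQ1T1 preincubated 15 min with compound in Tris pH 8.0 buffer with MgCl2, DTT, Tween-20 and 2.5 ug/ml poly(dI-dC); started with 200 nM TAMRA/BHQ-2 forked duplex and 2 mM ATP. Unwinding read as fluorescence (525/598 nm), two reads 2 h apart.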
TRb SRC2 PPI = disrupts binding of human TR beta to SRC2. P10828. TRbeta-SRC2 peptide binding, fluorescence polarization; receptor liganded with 1 µM T3. Potency, µM (highest dose often 106 µM), for the others: at the highest dose activity change, negative = inhibition, usual class: inhibitors. actives 0.065% (n = 280,000). AID 1469;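 also: plate controls were bound peptide for no effect and peptide without receptor for full effect; nearly all actives have a fitted effect of over 50% in size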
Target sequence (P10828 whole entry, looked up): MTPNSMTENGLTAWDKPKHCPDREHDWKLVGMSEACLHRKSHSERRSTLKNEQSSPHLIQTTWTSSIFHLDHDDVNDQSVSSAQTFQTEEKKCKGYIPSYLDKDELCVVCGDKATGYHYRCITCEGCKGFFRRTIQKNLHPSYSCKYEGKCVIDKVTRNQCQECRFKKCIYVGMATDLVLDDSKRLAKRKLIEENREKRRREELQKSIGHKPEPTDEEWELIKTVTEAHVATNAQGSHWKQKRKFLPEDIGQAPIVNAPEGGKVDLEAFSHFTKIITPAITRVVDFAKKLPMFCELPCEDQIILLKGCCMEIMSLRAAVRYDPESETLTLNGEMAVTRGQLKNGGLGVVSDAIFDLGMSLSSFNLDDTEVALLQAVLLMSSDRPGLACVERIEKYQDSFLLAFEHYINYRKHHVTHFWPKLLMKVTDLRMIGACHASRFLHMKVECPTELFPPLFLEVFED
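Compounds were added to 0.6 uM TRb ligand-binding domain and 20 nM Texas Red-labeled SRC2 peptide in Tris buffer containing 1 uM T3, incubated 5 hr at ambient temperature, then read by fluorescence polarization.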
RECQ1 conf = confirmation of human RECQ1 helicase inhibitors; shares compounds with RECQ1 inh-1; RECQ1 helicase DNA unwinding, fluorescence; Potency, µM (highest dose often 229 µM), without a hit: top-dose activity change, negative = inhibition, usual class: inhibitors; actives 28% (n = 610); AID 2708; also: nearly all actives have a fitted effect of over 45% in size
RECQ1 ADP FP = displaces ADP in a fluorescence polarization counter-screen for RECQ1 hits | shares compounds with RECQ1 inh-1 | ADP fluorescence polarization displacement counterscreen | Potency, µM (doses to about 228 µM), for the others: at the top dose activity change, negative = inhibition, most hits filed as inhibitors | actives 27% (n = 530) | AID 2711; also: nearly all actives have a fitted effect of over 45% in size
RECQ1 inh-2 = blocks human RECQ1 DNA unwinding; shares compounds with RECQ1 inh-1; recombinant RECQ1 DNA unwinding, red fluorescence; Potency, µM (titrated, usually from 119 µM), without a hit: at the top dose activity, negative = inhibition, most hits filed as inhibitors; actives 15% (n = 1,100); AID 504841; also: nearly all actives have a fitted effect of over 50% in size
Active calls of the source: *; i = inactive; ? = inconclusive; nt = not tested or not shown; + = active, no number; [ ] = dose if it differs, or a comment. Hits are enriched below; roughly 0.64% of the tested compounds scored in any of these assays. Unless noted, calls follow the shape of the dose curve; as a rule, active = well fitted curve in the direction sought with a large enough effect; inconclusive = small, poorly fitted or top-dose-only effect, or another doubt; inactive = no such curve, though single readings can be large; an effect the other way counts as inactive or inconclusive. Unless noted, % is scaled to controls: 0 for no effect and ±100 for the full control effect; potency is read from the fitted curve at half-maximal effect.

SMILES | TR SRC2 fluor cs | BLM helicase inh | RECQ1 inh-1 | TRb SRC2 PPI | RECQ1 inh-2 | others
CC(C)(O)C#Cc1ccc(CN2CCCC(CO)(Cc3cccc(Cl)c3)C2)cc1 (centres undefined) | -1% | -7% | ? | 7% | -26%
CC(=O)c1ccc(NC(=O)c2cn3c4c(ccc(Cl)c4c2=O)OC(C)C3)cc1 (centres undefined) | 4% | -6% | nt | 0% | nt
Cc1nnc(NC(=O)CSc2nnc(-c3ccc(S(=O)(=O)N4CCCC4)cc3)n2C)s1 | -1% | -6% | -1% | -1% | nt | RECQ1 conf=-1%;RECQ1 ADP FP=13%
CC(C)NC(=O)C1CCCN(S(=O)(=O)c2ccc3c(ccn3C)c2)C1 (centres undefined) | 2% | 2% | nt | -1% | nt
Cc1ccc(-c2nc3c(c(=O)[nH]c(=O)n3Cc3ccccc3)n2Cc2ccccc2)o1 | -5% | -5% | -16% | -2% | nt
O=C(Cl)c1cccc(C(=O)Cl)c1 | -3%[201 µM] | nt | nt | -5%[201 µM] | nt
Cc1cc(=O)c2c(O)c3c(O)cc(O)c4c5c(O)cc(O)c6c(O)c7c(=O)cc(C)c8c1c2c(c34)c(c65)c78 | 14µM*[fluorescent] | 20µM* | 0.56µM* | 13µM* | nt | RECQ1 conf=?;RECQ1 ADP FP=0.14µM*
NS(=O)(=O)c1cccc(NS(=O)(=O)c2ccc(/C=C/C(=O)OCC(=O)c3ccc(Br)cc3)cc2)c1 | 1% | -14% | ? | 8% | -1%
O=C(COC(=O)c1cccc(S(=O)(=O)N2CCN(c3ccccc3)CC2)c1)NCc1ccco1 | -4% | 18µM* | 35µM* | 14% | ?
CC(=O)Nc1ccc(-c2ccc3nnc(C)n3n2)cc1 | -2% | -4% | -3% | 3% | nt
CCC(=Nc1ccc(N)cc1)C1=C(O)C(C(=O)OC)C(C)(C)CC1=O (centres undefined) | 45µM*[fluorescent] | ? | ? | 28µM* | -6%
CCN(CC)C(=O)CC(c1ccccc1)c1ccco1 (centres undefined) | -5% | -4% | ? | 1% | ?
O=C(NC(Cc1ccccc1)C(=O)O)/C(=C/c1ccco1)NC(=O)c1cccc([N+](=O)[O-])c1 (centres undefined) | -1% | -2% | i | 0% | nt | RECQ1 conf=4%;RECQ1 ADP FP=-4%
COc1cc2cccc(OC)c(=O)c2c(OC)c1OC | 0% | -13% | -7% | 11% | nt
CC(=O)OC1CCC2C3CCc4cc(O)ccc4C3CCC12C (centres undefined) | -2% | 2% | 16µM* | 12% | nt | RECQ1 conf=9%;RECQ1 ADP FP=8.9µM*
N/C(=N\OC(=O)c1cccs1)c1cccc([N+](=O)[O-])c1 | -2% | -7% | 45µM* | 0% | -8%
O=C(Nc1ccc2c(c1)N(C1CCCC1)C(=O)c1ccccc1S2)c1ccc(F)cc1 | -5% | -7% | nt | 2% | nt
Cc1ccc(/C=C(\CCC(=O)O)c2nc3ccccc3s2)cc1[N+](=O)[O-] | -2%[53 µM] | -4% | -4% | -2%[53 µM] | nt
Clc1ccccc1-c1nnc2sc(C3COc4ccccc4O3)nn12 (centres undefined) | 0% | -8% | 4.5µM* | -5% | -19% | RECQ1 conf=-13%[114 µM];RECQ1 ADP FP=?
CN(CC(=O)NCc1ccccc1)S(=O)(=O)c1ccc2[nH]c3c(c2c1)CCCC3 | 0% | -10% | nt | -4% | nt
CN1CC(O)C2=CC(=O)C(=O)C=C21 (centres undefined) | ? | nt | 2.8µM* | -24% | nt | RECQ1 conf=+;RECQ1 ADP FP=10µM*
CC1CCCC(C(=O)O)N1C(=O)CCSSCCC(=O)N1C(C)CCCC1C(=O)O (centres undefined) | 0% | -3% | -5% | -12% | nt | RECQ1 conf=7%;RECQ1 ADP FP=5%
Cc1ccc(-n2c(Cc3cccn3C)nnc2SCC(=O)NCc2ccco2)cc1 | 0% | 1% | 22µM* | -12% | -15% | RECQ1 conf=-9%[114 µM];RECQ1 ADP FP=14%[91.9 µM]
Fc1ccc(N2CCN(Cc3cccn3-c3nnc(N4CCN(C5CCCCC5)CC4)s3)CC2)cc1 | 4% | 1% | nt | 8% | nt
CC1=NN(c2ccc(Cl)c(C(=O)O)c2)C(=O)/C1=C\c1ccc(-c2ccc(C(=O)O)cc2)o1 | ? | -4% | ? | -17% | ?
SMILES | TR SRC2 fluor cs | BLM helicase inh | RECQ1 inh-1 | TRb SRC2 PPI | RECQ1 inh-2 | others
CCOC(=O)c1[nH]c2ccccc2c1NC(=O)c1c(F)cccc1F | -5% | -3% | nt | -1% | nt
COc1ccc(C(=O)NCc2ccc3c(c2)cc(C)n3C)cc1 | 21% | -5% | ? | -20% | 0%
O=C1OC(c2ccc(F)cc2)=C/C1=C\c1ccc([N+](=O)[O-])o1 | -9% | -23% | 22µM* | -3% | nt | RECQ1 conf=-5%[114 µM]
O=S1(=O)C2CC3CCC2(CN1Cc1cccc(F)c1)O3 (centres undefined) | 0% | 3% | i | -8% | nt
CCc1nnc(NC(=O)c2sc3nc4c(cc3c2N)CCCCCC4)s1 | 1% | -21% | ? | -8% | ?
CCCn1nnc(NC(=S)NC(=O)/C=C/c2ccco2)n1 | -4% | -1% | ? | -12% | -5%
Cc1ccc2oc3c(c(=O)c2c1)C(c1cccc(O)c1)N(Cc1ccccc1Cl)C3=O (centres undefined) | 3% | -16% | nt | 6% | nt
CCCCC(=Nc1ccc(N)cc1)C1=C(O)C(C(=O)OC)C(C)(C)CC1=O (centres undefined) | ? | -11% | -21% | ? | nt
O=C(O)c1ccc(C(=O)O)c(C(=O)O)c1 | -6%[201 µM] | nt | nt | -1%[201 µM] | nt
COc1ccccc1NC(=O)/C=C\c1ccco1 | nt | -7% | nt | nt | nt
C=CCn1c(SCC(=O)NCC2CCCO2)nc2scc(-c3ccc(OC)cc3)c2c1=O (centres undefined) | nt | -4% | nt | nt | nt
Cc1c(Cl)cccc1N=Cc1ccc([N+](=O)[O-])s1 | -5% | -9% | ? | -3% | ?
O=C(O)CSc1nnc(Cc2ccccc2)n1Cc1ccccc1 | 0% | 1% | 1% | -6% | nt | RECQ1 conf=12%;RECQ1 ADP FP=9%
O=C(Cn1nc(C(=O)O)c2ccccc2c1=O)Nc1ccc2c(c1)C(=O)c1ccccc1C2=O | 0% | -8% | i | -3% | nt | RECQ1 conf=?;RECQ1 ADP FP=112µM*
C=Cc1ccc(Cn2c(C)c(CNCc3ccc(SC)cc3)c(C(=O)O)c2C)cc1 | -1% | -3% | nt | 11% | nt
O=C1CCCCCCCCCCC1 | 0%[201 µM] | nt | nt | -4%[201 µM] | nt
COc1ccc(Cc2nc(C(=O)Nc3ccc(Cl)cc3)cs2)cc1 | 0% | -7% | -10% | -14% | nt
CCC(CC)C(=O)Nc1ccc(OCc2cc(=O)n3ccc(C)cc3n2)cc1 | 0% | 0% | nt | 2% | nt
Cc1ccc2c(c1)c1nnc(SCC(=O)N3CCCc4ccccc43)nc1n2CC(=O)O | -3% | -8% | 8% | -3% | nt | RECQ1 conf=16%;RECQ1 ADP FP=?
N#C/C(=C\c1ccc(-c2ccc(C(=O)O)cc2)o1)c1nc2ccccc2[nH]1 | ? | -13% | ? | -6% | ?
